Consider 9 compounds from PubChem BioAssay (NCI).

The panel holds about 83,000 compounds, 20% with a hit somewhere; the sample as a whole holds those more often.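 A percent growth of 40 corresponds to 60% growth inhibition; 0 means no net growth; -100 means all cells died. Active threshold: below 10.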 Values without a mark were called inactive. Calls of active or inactive are those of the source.

Holding throughout (test): NCI-60 one-dose screen, 48 h (100 = growth as untreated, 0 = no growth, -100 = all killed)
Common to all, as to conditions: 10 µM unless noted

For assay [1], the system named is SK-MEL-2 melanoma.
In assay [2] the test system is EKVX NSCLC.
For assay [3], the system named is SN12C renal.
Assay [4] concerns UO-31 renal.
In assay [5] the test system is TK-10 renal.
For assay [6], the system named is ACHN renal.
Assay [7] concerns CAKI-1 renal.
For assay [8], the system named is A498 renal.
The subject of assay [9] is CCRF-CEM leukemia.
Assay [10] deals with MOLT-4 leukemia.
For assay [11], the system named is SR leukemia.
The subject of assay [12] is RPMI-8226 leukemia.
The subject of assay [13] is OVCAR-8 ovarian.
The subject of assay [14] is OVCAR-5 ovarian.
Assay [15] concerns OVCAR-4 ovarian.
Assay [16] deals with SK-OV-3 ovarian.
Assay [17] relates to IGROV1 ovarian.
The subject of assay [18] is HS 578T breast.
The test system of assay [19] is NCI/ADR-RES ovarian.
Assay [20] concerns OVCAR-3 ovarian.

For `CS(=O)(=O)c1ccc(C(=O)N/N=C/c2ccccc2O)cc1`, the growth in assay [1] was 40%; in assay [2], 25.8%; in [3], 58.7%; in assay [4], 18%; in assay [5] it was 45.8%; in [6], 28.3%. Also, the growth in [7] is 34.9%; in assay [8], 75.2%; in assay [9], 15.3%; in assay [10] it was 9.19% (active); in assay [11], 20.4%; in [12], 48.7%. Besides, the growth is 27.9% in assay [13]; 64.7% in assay [14]; 43.6% in assay [15]; 39.9% in assay [16]; 41% in [17]; 81.5% in [18]. The growth in assay [19] was 29.9%.
On to `CCC1=CC2CN(C1)Cc1c([nH]c3ccccc13)[C@@](C(=O)OC)(c1cc3c(cc1OC)N(C)[C@H]1[C@@](O)(C(=O)OC)[C@H](OC(C)=O)[C@]4(CC)C=CCN5CC[C@]31[C@@H]54)C2` (stereo not given in full), for which the growth was 5.95% (active) in [1]; 68.6% in [2]; 36.9% in assay [3]; 51.5% in assay [4]; 41.2% in [5]; 34.1% in [6]. Further, the growth in assay [7] was 44.3%; in assay [8], -14.6% (active); in [9], 19.1%; in assay [10], 6.56% (active); in assay [11], 6.9% (active); in assay [12], 31.4%. For the same compound, the growth was 21.3% in [13]; 15.6% in [14]; 29.6% in [15]; 7.75% (active) in assay [16]; -29.6% (active) in [20]; 29.1% in assay [18]. In assay [19], the growth was -16.1% (active).
Regarding `CN(C)N1C(=O)c2c(Cl)c(Cl)c(Cl)c(Cl)c2C1=O`, the growth in assay [1] was 105%; in [2], 124%; in assay [3] it was 103%; in assay [4] it was 95.9%; in assay [5], 98%; in assay [6], 133%. For the same compound, the growth was 126% in [7]; 106% in assay [8]; 89% in [9]; 88.3% in [10]; 87.5% in assay [11]; 97% in [12]. Besides, the growth in assay [13] is 105%; in assay [14], 115%; in assay [15], 111%; in [16], 106%; in [20] it was 122%; in assay [18], 99%. The growth in assay [19] is 101%.
On to `CC(=O)Cc1ccccn1`, for which the growth was 102% in [1]; 97.7% in [2]; 111% in assay [3]; 88.5% in [4]; 109% in [5]; 99.5% in assay [6]. In addition, the growth in assay [7] is 88%; in [8] it was 107%; in assay [9], 99.5%; in assay [10], 102%; in assay [11], 108%; in assay [12] it was 103%. The growth in assay [13] is 110%; in assay [14], 110%; in assay [16] it was 119%; in [17], 107%; in assay [20] it was 105%; in [18], 107%. Further, in assay [19], the growth is 108%.
For `O=c1nc(-c2ccccc2)c2cc(-c3ccc(N4CCOCC4)cc3)ccc2[nH]1`, the growth in assay [1] was 81.6%; in [2], 89.8%; in assay [3], 79.4%; in [4], 66%; in [5], 68.1%; in assay [6], 71.6%. In addition, the growth in [7] is 74.8%; in [8], 88.6%; in assay [9], 77.4%; in assay [10] it was 71.2%; in assay [11], 71.2%; in assay [12], 51.3%. Also, the growth in [13] is 82%; in assay [14], 99.5%; in assay [16], 77.1%; in assay [17], 81.6%; in assay [20], 97.1%; in assay [18], 84%. In addition, the growth in [19] is 95.3%.
On to `COc1ccc(NC(=O)c2sc3c(=O)[nH]c(C(F)(F)F)nc3c2C)cc1`, for which the growth in [1] is 91.5%; in assay [2], 83.8%; in assay [3], 99.8%; in assay [4], 74.2%; in assay [5], 104%; in assay [6], 102%. Further, the growth in assay [7] is 85.4%; in assay [8], 108%; in assay [9], 90%; in [10], 89.7%; in assay [11], 106%; in [12], 95%. The growth in assay [13] was 100%; in [14], 116%; in assay [16] it was 98.5%; in [17], 90%; in assay [18], 104%; in [19], 102%.
Turning to `Cc1ccc(NC(=O)c2sc3nc4c(cc3c2N)C(=O)CCC4)cc1Cl`, the growth in [1] was 112%; in assay [2], 86.2%; in [3], 119%; in [4], 111%; in assay [5] it was 96.5%; in assay [6], 109%. Also, the growth is 85.9% in assay [7]; 97.9% in assay [8]; 104% in [9]; 108% in assay [10]; 105% in assay [11]; 105% in assay [12]. Also, the growth is 103% in [13]; 101% in [14]; 114% in [16]; 106% in [17]; 113% in assay [20]; 113% in assay [18]. Also, in [19], the growth is 104%.
Consider `CC(C)CCC(=O)[C@@H](C)[C@H]1[C@@H](OC2OCC(O)C(O)C2NS(C)(=O)=O)C[C@H]2[C@@H]3CC=C4C[C@@H](O)CC[C@]4(C)[C@H]3CC[C@]12C` (stereo not given in full), for which the growth in assay [1] was -36.9% (active); in [2] it was 27.7%; in assay [3], 75.2%; in assay [4], -16.1% (active); in assay [5], 26.1%; in assay [6], 42.1%. Moreover, the growth was 24.1% in assay [7]; -58.4% (active) in assay [8]; -8.84% (active) in assay [9]; -0.0897% (active) in assay [10]; 17% in assay [11]; -26.1% (active) in [12]. The growth is 35.4% in assay [13]; 64.5% in [14]; 75.5% in [15]; 0.627% (active) in [16]; 68.8% in [20]; -4.14% (active) in assay [18]. Further, the growth in assay [19] is 82.7%.
Regarding `COc1ccc2nc3ccccc3c(NCc3ccc(Cl)cc3)c2c1`, the growth in assay [1] is 71.3%; in assay [2], 33.8%; in [3], 22.1%; in assay [4], 1.86% (active); in assay [5], 52.9%; in [6] it was 17.1%. The growth was 21.4% in [7]; 8.58% (active) in assay [8]; 8.43% (active) in assay [9]; -8.25% (active) in [10]; -29.6% (active) in assay [11]; -44.9% (active) in assay [12]. For the same compound, the growth in assay [13] was 29.7%; in [14], 26.5%; in [16], 64%; in [17] it was 16.3%; in assay [20] it was 51%; in assay [18], 36%. Also, in [19], the growth is 22.9%.
